Legend:
Experiment in all cases: log2 ratio of Biotin-Ahx-Ub-VS probe labelling (fragment/DMSO); higher = less target engagement (more negative = stronger competition), active = hit call of the paper (q ≤ 0.05, log2 ratio ≤ -1)
Conditions in all cases: compound concentration: 200 uM; treatment time: 3 h
USP42 = biological target: T1, USP42 (UniProt Q9H9J4)
T1 sequence (whole entry): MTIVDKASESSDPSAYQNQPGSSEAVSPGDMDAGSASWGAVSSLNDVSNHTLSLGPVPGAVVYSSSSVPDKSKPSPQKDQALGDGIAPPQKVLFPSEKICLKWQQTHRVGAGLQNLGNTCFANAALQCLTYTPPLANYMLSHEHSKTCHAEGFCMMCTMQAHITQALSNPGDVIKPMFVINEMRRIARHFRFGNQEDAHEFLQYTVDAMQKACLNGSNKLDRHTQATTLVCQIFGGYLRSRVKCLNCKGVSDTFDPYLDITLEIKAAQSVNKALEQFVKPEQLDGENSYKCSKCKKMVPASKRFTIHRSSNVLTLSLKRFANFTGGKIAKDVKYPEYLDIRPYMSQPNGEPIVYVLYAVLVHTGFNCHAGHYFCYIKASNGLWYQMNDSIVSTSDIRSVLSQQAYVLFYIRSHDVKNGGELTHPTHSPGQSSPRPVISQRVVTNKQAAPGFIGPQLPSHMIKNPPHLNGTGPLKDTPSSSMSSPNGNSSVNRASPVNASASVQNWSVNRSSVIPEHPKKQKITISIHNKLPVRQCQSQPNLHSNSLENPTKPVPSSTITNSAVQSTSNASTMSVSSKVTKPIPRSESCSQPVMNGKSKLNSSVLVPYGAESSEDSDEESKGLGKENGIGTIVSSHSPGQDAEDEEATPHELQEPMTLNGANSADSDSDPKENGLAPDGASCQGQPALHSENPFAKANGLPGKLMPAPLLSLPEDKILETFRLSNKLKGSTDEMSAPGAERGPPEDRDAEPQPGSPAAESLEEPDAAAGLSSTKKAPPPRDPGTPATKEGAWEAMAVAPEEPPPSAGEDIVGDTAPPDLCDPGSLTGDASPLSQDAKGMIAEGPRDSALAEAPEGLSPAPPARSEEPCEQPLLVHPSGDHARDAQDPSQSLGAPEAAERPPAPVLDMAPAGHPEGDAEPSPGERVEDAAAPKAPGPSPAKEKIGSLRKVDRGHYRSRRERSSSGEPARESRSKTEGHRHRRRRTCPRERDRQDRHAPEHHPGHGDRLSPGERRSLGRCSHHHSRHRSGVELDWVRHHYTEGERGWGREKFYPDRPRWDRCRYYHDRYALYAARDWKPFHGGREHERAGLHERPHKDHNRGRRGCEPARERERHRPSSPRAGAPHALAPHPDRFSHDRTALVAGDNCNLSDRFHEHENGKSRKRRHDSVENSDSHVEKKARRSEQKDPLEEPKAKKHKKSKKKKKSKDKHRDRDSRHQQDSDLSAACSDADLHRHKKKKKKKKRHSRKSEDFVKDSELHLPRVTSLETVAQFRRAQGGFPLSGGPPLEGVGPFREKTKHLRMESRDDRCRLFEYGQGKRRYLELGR
Summary of the method: (§1)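 HEK293T lysate, 495 µg per sample in Tris/CHAPS/IGEPAL buffer with protease inhibitors, was treated in triplicate with fragment at 200 µM or vehicle for 3 h and then with Biotin-Ahx-Ub-VS at 0.5 µM final for 1 h. Labelled DUBs were NeutrAvidin-enriched, digested with LysC and trypsin, and run by diaPASEF LC-MS/MS. Spectronaut label-free quantities were global-median-normalised, and values are average log2 fragment/vehicle ratios by unpaired t-test on proteins with ≥2 unique peptides.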

USP46 = USP46 (UniProt P62068)
Summary of the method: as §1

USP47 = biological target: T2, USP47 (UniProt Q96K76)
T2 sequence (whole entry): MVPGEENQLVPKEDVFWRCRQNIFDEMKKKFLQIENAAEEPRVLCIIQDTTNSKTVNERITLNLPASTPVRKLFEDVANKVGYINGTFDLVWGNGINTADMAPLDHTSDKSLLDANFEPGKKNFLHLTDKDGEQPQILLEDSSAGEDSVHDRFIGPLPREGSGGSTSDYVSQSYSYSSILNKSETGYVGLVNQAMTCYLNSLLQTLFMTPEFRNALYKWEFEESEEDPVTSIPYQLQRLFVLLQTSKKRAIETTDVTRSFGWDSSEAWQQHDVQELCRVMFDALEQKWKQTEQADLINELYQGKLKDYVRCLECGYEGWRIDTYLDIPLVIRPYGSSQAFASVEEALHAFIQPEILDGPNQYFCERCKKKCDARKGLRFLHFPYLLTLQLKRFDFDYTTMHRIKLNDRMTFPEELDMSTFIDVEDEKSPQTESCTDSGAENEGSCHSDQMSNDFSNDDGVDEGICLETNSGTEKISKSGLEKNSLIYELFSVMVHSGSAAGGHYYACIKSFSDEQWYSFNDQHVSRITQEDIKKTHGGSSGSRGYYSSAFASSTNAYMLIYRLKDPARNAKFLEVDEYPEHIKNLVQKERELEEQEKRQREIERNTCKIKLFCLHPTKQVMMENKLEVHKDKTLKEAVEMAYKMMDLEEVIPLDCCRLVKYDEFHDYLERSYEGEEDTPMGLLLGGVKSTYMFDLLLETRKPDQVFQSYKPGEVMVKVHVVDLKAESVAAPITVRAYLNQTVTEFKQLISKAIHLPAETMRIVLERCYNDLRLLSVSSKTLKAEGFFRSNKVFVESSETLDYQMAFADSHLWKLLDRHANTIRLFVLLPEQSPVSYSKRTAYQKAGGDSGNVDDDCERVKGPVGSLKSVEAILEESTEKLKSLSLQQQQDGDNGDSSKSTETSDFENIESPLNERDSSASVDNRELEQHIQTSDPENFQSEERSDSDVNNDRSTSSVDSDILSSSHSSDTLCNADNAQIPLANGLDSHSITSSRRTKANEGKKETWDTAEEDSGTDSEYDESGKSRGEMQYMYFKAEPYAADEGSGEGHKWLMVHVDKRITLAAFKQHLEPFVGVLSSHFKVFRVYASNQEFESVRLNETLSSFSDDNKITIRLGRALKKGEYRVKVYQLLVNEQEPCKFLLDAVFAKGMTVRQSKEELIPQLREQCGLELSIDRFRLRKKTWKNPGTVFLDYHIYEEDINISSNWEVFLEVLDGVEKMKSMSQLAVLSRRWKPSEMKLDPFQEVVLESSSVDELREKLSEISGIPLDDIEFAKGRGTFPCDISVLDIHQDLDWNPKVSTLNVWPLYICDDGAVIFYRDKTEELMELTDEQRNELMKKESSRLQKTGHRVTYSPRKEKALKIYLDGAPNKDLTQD
Summary of the method: as §1

USP48 = biological target: T3, USP48 (UniProt Q86UV5)
T3 sequence (whole entry): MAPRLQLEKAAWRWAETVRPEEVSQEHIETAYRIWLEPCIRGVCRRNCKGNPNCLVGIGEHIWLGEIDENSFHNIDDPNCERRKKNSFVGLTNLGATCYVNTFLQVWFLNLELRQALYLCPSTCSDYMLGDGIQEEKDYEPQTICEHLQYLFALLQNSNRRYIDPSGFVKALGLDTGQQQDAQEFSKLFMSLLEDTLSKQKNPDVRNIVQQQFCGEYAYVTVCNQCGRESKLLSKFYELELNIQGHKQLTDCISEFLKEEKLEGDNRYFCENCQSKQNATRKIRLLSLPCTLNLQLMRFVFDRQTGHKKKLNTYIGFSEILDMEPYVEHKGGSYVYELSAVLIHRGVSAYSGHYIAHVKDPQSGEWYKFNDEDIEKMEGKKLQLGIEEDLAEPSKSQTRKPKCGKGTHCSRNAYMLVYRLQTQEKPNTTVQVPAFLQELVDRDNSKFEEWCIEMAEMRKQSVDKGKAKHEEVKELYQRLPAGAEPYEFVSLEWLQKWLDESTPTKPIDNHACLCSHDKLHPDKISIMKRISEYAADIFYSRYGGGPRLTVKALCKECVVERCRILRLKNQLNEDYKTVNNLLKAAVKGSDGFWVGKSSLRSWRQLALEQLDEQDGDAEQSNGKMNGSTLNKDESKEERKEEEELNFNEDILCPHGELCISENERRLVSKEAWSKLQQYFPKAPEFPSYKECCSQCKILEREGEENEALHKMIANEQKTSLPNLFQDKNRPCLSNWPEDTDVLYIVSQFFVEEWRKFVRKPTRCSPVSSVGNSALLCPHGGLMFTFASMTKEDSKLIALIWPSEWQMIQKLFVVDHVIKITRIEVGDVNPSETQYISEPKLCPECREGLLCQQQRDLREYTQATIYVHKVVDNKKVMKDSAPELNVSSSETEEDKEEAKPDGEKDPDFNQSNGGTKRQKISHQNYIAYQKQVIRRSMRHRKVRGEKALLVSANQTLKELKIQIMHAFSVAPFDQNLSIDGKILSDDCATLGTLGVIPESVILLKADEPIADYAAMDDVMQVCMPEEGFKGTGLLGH
Summary of the method: as §1

USP5 = biological target: T4, USP5 (UniProt P45974)
T4 sequence (whole entry): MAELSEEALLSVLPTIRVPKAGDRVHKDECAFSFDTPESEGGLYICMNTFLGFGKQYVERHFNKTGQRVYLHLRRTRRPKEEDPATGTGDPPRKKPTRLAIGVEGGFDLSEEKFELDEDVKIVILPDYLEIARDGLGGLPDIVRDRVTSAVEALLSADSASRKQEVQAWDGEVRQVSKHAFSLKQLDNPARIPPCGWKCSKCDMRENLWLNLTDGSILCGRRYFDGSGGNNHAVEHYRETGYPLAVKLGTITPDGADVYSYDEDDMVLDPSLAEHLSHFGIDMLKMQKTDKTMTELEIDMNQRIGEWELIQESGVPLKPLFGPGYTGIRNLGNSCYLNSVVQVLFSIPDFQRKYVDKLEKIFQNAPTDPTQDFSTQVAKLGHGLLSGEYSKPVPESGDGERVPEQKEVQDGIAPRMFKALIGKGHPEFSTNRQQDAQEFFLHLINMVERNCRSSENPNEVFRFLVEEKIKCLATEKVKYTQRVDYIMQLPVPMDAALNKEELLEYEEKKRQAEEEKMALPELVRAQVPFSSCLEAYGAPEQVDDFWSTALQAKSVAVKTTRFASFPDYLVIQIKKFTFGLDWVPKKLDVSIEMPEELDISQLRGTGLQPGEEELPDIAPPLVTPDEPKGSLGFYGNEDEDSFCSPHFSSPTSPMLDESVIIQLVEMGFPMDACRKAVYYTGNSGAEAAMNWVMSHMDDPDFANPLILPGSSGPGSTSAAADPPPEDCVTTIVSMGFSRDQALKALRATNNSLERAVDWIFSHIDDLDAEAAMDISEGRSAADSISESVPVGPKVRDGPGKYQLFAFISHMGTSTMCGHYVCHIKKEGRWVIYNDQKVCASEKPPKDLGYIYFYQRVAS
Summary of the method: as §1

USP54 = USP54 (UniProt Q70EL1)
Summary of the method: as §1

USP7 = USP7 (UniProt Q93009)
Summary of the method: as §1

USP8 = biological target: T5, USP8 (UniProt P40818)
T5 sequence (whole entry): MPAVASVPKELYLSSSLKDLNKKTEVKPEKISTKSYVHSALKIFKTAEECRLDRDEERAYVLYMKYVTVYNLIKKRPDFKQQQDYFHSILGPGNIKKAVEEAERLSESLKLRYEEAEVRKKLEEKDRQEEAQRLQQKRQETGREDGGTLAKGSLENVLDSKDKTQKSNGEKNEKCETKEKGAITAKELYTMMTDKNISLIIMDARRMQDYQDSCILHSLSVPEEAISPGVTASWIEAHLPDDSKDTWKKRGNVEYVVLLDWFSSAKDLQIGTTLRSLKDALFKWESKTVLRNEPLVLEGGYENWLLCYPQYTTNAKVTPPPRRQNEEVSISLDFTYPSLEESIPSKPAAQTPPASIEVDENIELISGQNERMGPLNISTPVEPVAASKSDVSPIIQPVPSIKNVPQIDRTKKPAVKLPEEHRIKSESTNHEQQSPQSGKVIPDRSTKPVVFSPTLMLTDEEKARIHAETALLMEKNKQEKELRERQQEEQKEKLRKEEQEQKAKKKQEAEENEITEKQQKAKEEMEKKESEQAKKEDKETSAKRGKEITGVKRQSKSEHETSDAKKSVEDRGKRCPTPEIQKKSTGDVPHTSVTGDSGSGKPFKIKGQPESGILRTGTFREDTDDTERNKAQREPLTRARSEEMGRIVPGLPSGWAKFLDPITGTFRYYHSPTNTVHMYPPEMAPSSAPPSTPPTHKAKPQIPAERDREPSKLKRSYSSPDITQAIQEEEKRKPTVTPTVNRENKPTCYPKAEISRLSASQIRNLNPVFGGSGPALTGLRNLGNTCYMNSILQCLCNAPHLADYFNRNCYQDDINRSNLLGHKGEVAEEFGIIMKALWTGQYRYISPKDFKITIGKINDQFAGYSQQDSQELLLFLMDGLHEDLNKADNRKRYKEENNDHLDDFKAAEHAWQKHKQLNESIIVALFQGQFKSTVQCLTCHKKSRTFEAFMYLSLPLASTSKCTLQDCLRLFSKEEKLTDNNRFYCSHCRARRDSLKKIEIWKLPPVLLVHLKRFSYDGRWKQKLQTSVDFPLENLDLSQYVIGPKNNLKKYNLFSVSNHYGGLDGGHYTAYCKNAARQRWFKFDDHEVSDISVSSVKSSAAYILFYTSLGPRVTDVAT
Summary of the method: as §1

Measured: log2 ratio of Biotin-Ahx-Ub-VS probe labelling

Sequence of USP46 (P62068 whole entry): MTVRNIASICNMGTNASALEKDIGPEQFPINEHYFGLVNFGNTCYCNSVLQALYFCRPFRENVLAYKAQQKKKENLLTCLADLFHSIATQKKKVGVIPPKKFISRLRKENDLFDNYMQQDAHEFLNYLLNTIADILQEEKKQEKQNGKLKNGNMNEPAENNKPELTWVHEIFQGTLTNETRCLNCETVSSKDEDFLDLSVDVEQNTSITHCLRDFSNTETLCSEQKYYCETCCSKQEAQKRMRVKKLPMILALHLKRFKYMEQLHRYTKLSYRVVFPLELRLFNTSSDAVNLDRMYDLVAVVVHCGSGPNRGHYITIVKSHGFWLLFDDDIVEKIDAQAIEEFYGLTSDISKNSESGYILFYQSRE
Sequence of USP7 (Q93009 whole entry, looked up): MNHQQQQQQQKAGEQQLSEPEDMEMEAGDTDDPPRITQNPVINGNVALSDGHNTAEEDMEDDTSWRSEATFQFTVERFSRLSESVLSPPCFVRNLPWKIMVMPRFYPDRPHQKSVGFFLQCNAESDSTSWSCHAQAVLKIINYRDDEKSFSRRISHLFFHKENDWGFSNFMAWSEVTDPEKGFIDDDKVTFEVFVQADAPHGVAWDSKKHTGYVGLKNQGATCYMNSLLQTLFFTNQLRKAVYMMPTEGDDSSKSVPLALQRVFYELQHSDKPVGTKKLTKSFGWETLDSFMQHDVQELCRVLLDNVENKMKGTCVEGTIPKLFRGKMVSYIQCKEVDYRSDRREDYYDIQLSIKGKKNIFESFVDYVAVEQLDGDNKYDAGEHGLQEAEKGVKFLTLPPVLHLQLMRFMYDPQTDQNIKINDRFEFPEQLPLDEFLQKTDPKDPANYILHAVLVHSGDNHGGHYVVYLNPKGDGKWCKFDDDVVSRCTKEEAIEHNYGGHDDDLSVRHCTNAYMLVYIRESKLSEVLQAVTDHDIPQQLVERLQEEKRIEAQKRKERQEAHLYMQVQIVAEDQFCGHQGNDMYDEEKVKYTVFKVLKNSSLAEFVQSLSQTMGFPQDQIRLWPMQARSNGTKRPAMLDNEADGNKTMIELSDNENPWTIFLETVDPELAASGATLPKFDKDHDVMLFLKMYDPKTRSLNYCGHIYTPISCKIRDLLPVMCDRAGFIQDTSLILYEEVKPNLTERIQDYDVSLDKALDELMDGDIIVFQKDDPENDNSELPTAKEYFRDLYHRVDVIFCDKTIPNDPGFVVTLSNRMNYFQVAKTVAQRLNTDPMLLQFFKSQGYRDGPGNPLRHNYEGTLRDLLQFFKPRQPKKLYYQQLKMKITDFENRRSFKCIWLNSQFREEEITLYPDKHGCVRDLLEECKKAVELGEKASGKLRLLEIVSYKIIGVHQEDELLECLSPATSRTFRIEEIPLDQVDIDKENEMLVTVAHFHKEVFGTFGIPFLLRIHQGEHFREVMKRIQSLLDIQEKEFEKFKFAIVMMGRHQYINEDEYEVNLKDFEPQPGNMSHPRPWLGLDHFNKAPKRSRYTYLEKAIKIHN
Sequence of USP54 (Q70EL1 whole entry): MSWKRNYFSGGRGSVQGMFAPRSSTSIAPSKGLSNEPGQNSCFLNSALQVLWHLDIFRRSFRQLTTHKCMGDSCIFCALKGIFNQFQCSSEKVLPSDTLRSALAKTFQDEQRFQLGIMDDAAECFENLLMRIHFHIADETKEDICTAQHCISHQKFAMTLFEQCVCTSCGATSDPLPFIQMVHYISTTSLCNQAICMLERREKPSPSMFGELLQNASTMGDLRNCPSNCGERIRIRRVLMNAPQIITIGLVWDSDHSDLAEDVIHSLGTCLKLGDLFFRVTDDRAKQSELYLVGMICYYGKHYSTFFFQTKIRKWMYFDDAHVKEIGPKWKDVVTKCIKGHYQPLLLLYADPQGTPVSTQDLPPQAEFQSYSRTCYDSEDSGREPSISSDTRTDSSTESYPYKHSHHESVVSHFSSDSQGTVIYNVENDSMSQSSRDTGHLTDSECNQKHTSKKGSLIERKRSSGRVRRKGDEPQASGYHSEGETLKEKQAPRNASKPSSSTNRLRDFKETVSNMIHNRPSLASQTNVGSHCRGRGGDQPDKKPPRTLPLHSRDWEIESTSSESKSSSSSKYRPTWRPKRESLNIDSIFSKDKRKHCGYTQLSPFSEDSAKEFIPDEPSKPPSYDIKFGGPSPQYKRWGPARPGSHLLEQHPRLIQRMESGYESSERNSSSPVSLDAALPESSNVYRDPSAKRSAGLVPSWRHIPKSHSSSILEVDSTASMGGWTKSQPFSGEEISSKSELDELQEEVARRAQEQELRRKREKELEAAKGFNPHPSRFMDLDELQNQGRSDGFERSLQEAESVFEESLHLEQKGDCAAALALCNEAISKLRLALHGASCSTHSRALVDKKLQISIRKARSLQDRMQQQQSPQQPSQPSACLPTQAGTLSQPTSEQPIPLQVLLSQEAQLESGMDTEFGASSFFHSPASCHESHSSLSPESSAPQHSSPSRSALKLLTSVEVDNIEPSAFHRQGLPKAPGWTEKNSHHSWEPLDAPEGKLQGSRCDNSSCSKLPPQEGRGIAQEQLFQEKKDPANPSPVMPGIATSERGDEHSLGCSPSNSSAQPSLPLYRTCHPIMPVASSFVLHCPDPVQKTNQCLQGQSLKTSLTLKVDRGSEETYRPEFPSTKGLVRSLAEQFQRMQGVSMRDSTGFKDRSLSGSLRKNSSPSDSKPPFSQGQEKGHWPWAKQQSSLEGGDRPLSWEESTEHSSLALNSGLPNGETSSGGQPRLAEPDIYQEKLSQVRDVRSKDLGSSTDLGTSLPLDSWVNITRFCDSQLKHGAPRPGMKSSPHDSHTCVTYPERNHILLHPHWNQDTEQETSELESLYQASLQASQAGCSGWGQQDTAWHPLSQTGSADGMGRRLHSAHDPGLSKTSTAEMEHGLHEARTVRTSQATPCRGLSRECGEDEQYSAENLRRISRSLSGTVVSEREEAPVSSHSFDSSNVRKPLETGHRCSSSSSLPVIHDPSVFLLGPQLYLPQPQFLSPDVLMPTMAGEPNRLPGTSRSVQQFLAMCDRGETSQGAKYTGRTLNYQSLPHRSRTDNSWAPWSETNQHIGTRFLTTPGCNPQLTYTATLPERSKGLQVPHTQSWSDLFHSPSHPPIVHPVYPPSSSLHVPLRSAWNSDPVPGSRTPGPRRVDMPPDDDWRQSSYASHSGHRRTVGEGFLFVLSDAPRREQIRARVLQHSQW

Cc1ccc2nnc(CNC(=O)CCl)n2c1
inactive: USP42 0.336 | USP46 -0.000756 | USP47 0.13 | USP48 -0.0762 | USP5 0.114 | USP54 0.357 | USP7 0.0284 | USP8 0.28

— the supplement of paper PMC11732987, “Enantioselective OTUD7B fragment discovery through chemoproteomics screening and high-throughput optimisation” (Communications Chemistry, 2025)
